IL1B secr inh: inflammasome signaling inhibition, IL-1 beta readout; 360,000 compounds, 4.7% hits; activity change, % at 57.5 µM; THP-1 LPS/ATP IL-1B secretion, AlphaLISA, 16 h; stronger effect = lower value; AID 743279; in the data active = activity change below about -50%; inconclusive = mostly about -30% to -49%; note: % is set by controls: 0 for no effect and ±100 for the full control effect
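THP-1 cells pretreated 1 hr with compounds (up to 57.5 uM final), then stimulated with LPS (250 ng/mL final) plus ATP (1.25 mM final); secreted IL-1B measured by AlphaLISA after 16 hr, decreased signal indicating inhibition.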
VP16 counter: inhibits Gal4-VP16 luciferase reporter, ROR gamma counter-screen; Potency, µM (doses to about 53.6 µM), for inactives: top-dose activity, negative = inhibition, usual class: inhibitors; Drosophila S2 Gal4-VP16 UAS-luciferase, luminescence, 20 h; AID 2546; 310,000 compounds, 3.5% hits;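 note: Gal4-VP16 expression switched on by copper sulfate through the metallothionein promoter; potency is the fitted concentration of half-maximal effect; % is set by controls: 0 for no effect and ±100 for the full control effect; nearly all actives have a fitted effect of over 50% in size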
RORg inh: ROR gamma (mouse) transcription inhibition; 310,000 compounds, 5.4% hits; P51450; Potency, µM (top dose mostly 53.6 µM), for inactives: at the top dose activity change, negative = inhibition, actives largely listed as inhibitors; AID 2551; Drosophila S2 Gal4-RORgamma UAS-luciferase reporter, 20 h; note: potency is the fitted concentration of half-maximal effect; % is set by controls: 0 for no effect and ±100 for the full control effect; nearly all actives have a fitted effect of over 60% in size
Target sequence (P51450 whole entry, looked up, the tested form may be a part): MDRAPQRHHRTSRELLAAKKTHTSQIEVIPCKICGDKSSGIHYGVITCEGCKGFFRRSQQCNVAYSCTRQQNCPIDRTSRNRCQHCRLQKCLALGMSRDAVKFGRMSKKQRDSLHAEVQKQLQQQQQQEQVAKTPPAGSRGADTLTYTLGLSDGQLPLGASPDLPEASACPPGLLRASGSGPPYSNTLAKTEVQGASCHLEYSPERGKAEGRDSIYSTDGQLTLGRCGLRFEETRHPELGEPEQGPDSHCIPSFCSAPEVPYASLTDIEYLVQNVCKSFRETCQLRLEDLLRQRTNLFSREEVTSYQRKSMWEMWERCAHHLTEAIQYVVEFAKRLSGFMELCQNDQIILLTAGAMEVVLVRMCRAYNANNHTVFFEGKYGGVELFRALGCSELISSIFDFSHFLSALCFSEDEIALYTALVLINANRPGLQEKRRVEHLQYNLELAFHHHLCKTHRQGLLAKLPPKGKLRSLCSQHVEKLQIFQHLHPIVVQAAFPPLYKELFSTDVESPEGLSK
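Luciferase reporter read in Schneider cells carrying Gal4-RORγ (mouse) and UAS-Photinus luciferase; cells given compound 1 h before 700 uM copper sulfate induction, then incubated 20 h at ambient temperature.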
SW480 rerep: induces DNA re-replication in SW480 colon adenocarcinoma cells; SW480 DNA re-replication, Hoechst DNA content imaging, 48 h; Potency, µM (highest dose often 46.1 µM), without a hit: at the highest dose re-replication activation, hits mostly activators; 340,000 compounds, 1.8% hits; AID 624297; note: potency is the fitted concentration of half-maximal effect; % of control where 0% means no effect; nearly all actives have a fitted effect of over 55% in size
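Treated cells incubate 48 hr (37 C, 5% CO2), are stained 40 min with Hoechst, and nuclear fluorescence is enumerated; a rise in nuclei with high DNA signal marks re-replication.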
MCF10A rerep: inducers of DNA re-replication in MCF 10A breast cells | MCF 10A DNA re-replication, Hoechst nuclear intensity, 48 h | AID 624296 | Potency, µM (titrated, usually from 46.1 µM), inactives show at the highest dose activity, positive = re-replication, actives largely listed as activators | 350,000 compounds, 2.9% hits; note: potency is the fitted concentration of half-maximal effect; % of control where 0% means no effect; nearly all actives have a fitted effect of over 50% in size
Starred values were filed as active, the others as inactive; ? = inconclusive; / = no result given; [ ] = dose if it differs, or a comment. Most compounds without a hit are left out; they make up all but 11% or so of the library. Unless noted, calls come from the whole dose curve; as a rule, active = well fitted curve in the direction sought with a large enough effect; inconclusive = small, poorly fitted or top-dose-only effect, or another doubt; inactive = no such curve, though single readings can be large; an effect the other way counts as inactive or inconclusive.

SMILES	IL1B secr inh	VP16 counter	RORg inh	SW480 rerep	MCF10A rerep
CCCCn1c(N)c(N(CCOC)C(=O)COC(=O)COc2cc(C)c(Cl)cc2C(C)C)c(=O)[nH]c1=O	-97.7*	/	/	-562.7%	0.4%
CCN(CC)C(=S)SCC(=O)c1ccccc1	-8.6	-6.7%	6.0%	?	14.6%
FC(F)(F)c1nnc(-c2ccccc2)nc1Oc1ccc(Cl)cc1Cl	-76.6*	-2.0%	-8.2%	-4.4%	3.26µM*
COC(=O)Cc1ccc(NC(=S)NNC(=O)c2ccccc2Br)cc1	-19.1	17.8µM*	1.58µM*	1.2%	-9.4%
CS(=O)(=O)c1cc([N+](=O)[O-])c(Sc2nc3ccccc3[nH]2)c([N+](=O)[O-])c1	9.8	3.16µM*	2.51µM*	7.5%	?
CSc1nsc(/C=C/Nc2cccc(Cl)c2)c1C#N	17.6	11.2%	4.4%	18.7%	9.2µM*
CC(C)(C)NC(=S)NCc1ccc2c(c1)OCO2	13.5	?	11.2µM*	-0.5%	0.9%
COCCCN1C(=O)C(CC(=O)NCC2CCCCC2)CC(C(=O)N(C(C)C)C(C)C)=C1C (configuration not stated)	0.0	/	/	/	/
CN(C)S(=O)(=O)c1cc(NC(=O)CNCc2ccccc2)ccc1Cl	11.0	1.5%	?	-11.2%	24.7%
Cc1ccc(C(=O)N(CC(=O)NC2CCCC2)c2cccc(F)c2)s1	-80.4*	-2.6%	31.3%	-6.7%	9.6%
Brc1ccc2c(c1)OCCOCCOc1cc(Br)ccc1OCCOCCOCCO2	-56.4*	15.9%[0.365 µM]	?	?	?
CCCOc1ccc(F)cc1-c1cc(C(=O)Nc2ccc(C(C)C)cc2)[nH]n1	0.0	/	/	/	/
Cc1ccc(Nc2ncnc3sc(C)c(C)c23)cc1C	9.3	-1.2%	0.1%	?	6.7%
COc1ccc(-n2cccc2/C=C/[N+](=O)[O-])cc1	-103.1*	?	10µM*	23.1µM*	14.6µM*
COC(=O)c1ccc(C(=O)NC2CCCc3c2cnn3-c2ccccc2F)nc1 (configuration not stated)	74.6	4.6%	11.8%	18.4µM*	14.6µM*
COc1ccccc1N1CCN(CCn2c(=O)[nH]c3c([nH]c4ccccc43)c2=O)CC1	/	-17.2%	17.9%	/	/
CC1=NN(C(=O)c2c(Br)c(C)nn2C)C(O)(C(F)(F)F)C1 (configuration not stated)	89.6	?	20µM*	-0.9%	-2.4%
Cc1ccccc1NC(=S)NCc1ccc2c(c1)OCO2	-4.2	10µM*	2.51µM*	-5.3%	6.9%
COc1ccc(NC(=O)CCSc2ccc3ccccc3n2)cc1	37.9	-14.6%	-9.3%[10 µM]	-2.7%	10.3µM*
NC(Cc1ccc(C(F)(F)F)cc1)c1csc(NC(=O)Nc2ccccc2Cc2ccccc2)n1 (configuration not stated)	-60.6*	/	/	/	/
CN(C(=S)NC(=O)c1ccc(F)cc1)C1CCCCC1	-21.0	1.12µM*	0.891µM*	-5.3%	5.9%
COc1ccc(CNC(=O)C[C@H]2C(=O)N(CCc3ccccc3)C[C@@H]2Cc2ccccc2)cc1	?	3.7%	22.2%	-0.8%	-4.1%
Cc1cccc(NS(=O)(=O)c2cccc(C(=O)NCC(c3ccco3)N3CCCCC3)c2)c1 (configuration not stated)	-59.2*	/	/	13.6%	?
CSc1ccc(S(=O)(=O)N2c3ccccc3CC2C)cc1 (configuration not stated)	28.5	-16.8%	42.2%[1.91 µM]	?	?
COc1ccccc1CN1C[C@@H]2C[C@@H](c3ccc(Cl)cc3)N3CCC[C@@]23C1=O	-25.1	-0.5%	44.5%	22.1%	1.9%
SMILES	IL1B secr inh	VP16 counter	RORg inh	SW480 rerep	MCF10A rerep
O=C(Nc1nc(-c2ccccn2)cs1)c1ccc(-c2ccccc2F)o1	94.3	/	/	?	20.6µM*
O=C(Nc1cccc(NC(=O)c2cc([N+](=O)[O-])ccc2Cl)n1)c1cc([N+](=O)[O-])ccc1Cl	-99.8*	/	/	?	6.51µM*
Cc1cnc(NC(=O)CSc2nnc(COc3c(C)cccc3C)o2)s1	48.3	?	11.2µM*	-0.7%	1.2%
COc1ccc(Cl)cc1C(=O)NC1CC(C)(C)NC(C)(C)C1	-0.3	/	/	/	/
CCCC[n+]1ccn(C2=C([O-])c3ccccc3C(=O)/C2=N\S(=O)(=O)c2ccc(Cl)cc2)c1	42.7	?	1.58µM*	24.2%	8.8%
Cc1c(/C=N/O)c2ccccn2c1C(=O)c1ccc(F)cc1	-15.8	0.6%	-6.7%	-1.5%	2.9%
Cc1cc(C)cc(-n2c(C)cc(/C=N/NC(=O)CN(c3c(C)cccc3C)S(C)(=O)=O)c2C)c1	-29.4	-20.5%	12.6µM*	15.4%	?
Cc1ccsc1CN(C(=O)c1ccc([N+](=O)[O-])cc1)C1CCS(=O)(=O)C1 (configuration not stated)	-9.9	4.2%	4.1%	-10.0%	5.8%
COc1cc(OC)cc(C(=O)NC(=S)NNC(=O)Cc2cccs2)c1	6.5	-22.4%	-7.1%	-7.2%	-0.6%
Cc1cccc(S(=O)C(c2ccccc2)c2ccccc2)c1 (configuration not stated)	?	/	/	-4.7%	0.3%
CCC(=O)c1ccc(OCC(=O)OCC(=O)NC2CCCCCCC2)cc1	1.8	-7.7%	-8.7%	-4.8%	6.2%
Clc1cc(-c2ccccc2)nc(-c2ccccc2)n1	-51.6*	/	/	0.7%	?
COc1cccc(/C=N/NC(=O)CNC(=O)c2ccncc2)c1O	1.0	?	15.8µM*	-0.2%	-0.9%
O=C(C1COc2ccccc2O1)N1CCN(c2ccc([N+](=O)[O-])cc2)CC1 (configuration not stated)	-84.0*	/	/	0.1%	-1.1%
Cc1nn(CC(=O)NCCN2CCCCCC2)c(=O)c2nn(-c3ccccc3)c(C)c12	0.0	11.0%	-18.9%	-7.7%	-0.9%
O=C1NC[C@@H](c2ccccc2)OC(=O)[C@@H](Cc2ccc(F)cc2)CC/C=C/C[C@H]1CC(=O)N(CCO)Cc1ccccc1	?	/	/	4.61µM*	?
CCN(CC)CCNC(=O)C1CCN(S(=O)(=O)c2c(C)noc2/C=C/c2ccccc2F)CC1	-68.8*	-11.2%	-30.5%	?	?
O=C(/C=C/c1ccc2ccccc2n1)c1cc(Br)ccc1O	44.3	-5.6%	-0.4%	4.9%	14.4%
Cc1cccc(NC(=O)CC(=O)Nc2cccc(C)c2)c1	-14.5	-6.6%	17.6%	-0.8%	-21.1%
O=C(NNC(=S)NC1CCCCC1)c1ccccc1Br	-3.8	?	1.12µM*	0.3%	0.3%
Cc1ccc(NC(=S)NCCN2CCOCC2)cc1C	7.5	-5.9%	11.2µM*	-19.7%	-0.3%
Fc1ccc(-n2cc(-c3ccccc3)c3c(NN4CCOCC4)ncnc32)cc1	-72.6*	10µM*	12.6µM*	-6.0%	?
Nc1ncnc2c1ncn2[C@@H]1O[C@H](C(=O)NS(=O)(=O)c2cccs2)[C@@H](O)[C@H]1O	13.9	/	/	/	/
CC(=O)N[C@@H](CSC(=O)[C@]1([C@@H](O)C(C)C)NC(=O)[C@H](C)[C@@H]1O)C(=O)O	/	-27.4%[10 µM]	?	/	/
C[C@H](NC(=O)[C@H]1N2C(=O)c3ccccc3C2SC1(C)C)C(=O)N1CCC[C@H]1C(=O)O (some centres not stated)	-7.0	-10.3%	-5.8%	2.5%	?
O=C(N/N=C/C1CC=CCC1)c1ccc(O)cc1O (configuration not stated)	16.8	2.82µM*	1.12µM*	-7.3%	1.0%

From PubChem
